Laboratory results published in PubChem BioAssay (NCATS).
Records with an inconclusive call do not appear. Activity calls are given as the source filed them. The call rests on the fitted dose curve; in most records, active means well fitted inhibition curve with a large enough effect; inconclusive means small, poorly fitted or top-dose-only effect; inactive means flat fitted curve, though single readings scatter.

How the values were obtained:
HEK293T = experiment: qHTS assay to identify novel small-molecules to repurpose for Merkel cell carcinoma treatment (AID 1296009); settings: MCC and control cell lines, CellTiter-Glo viability, 72 h; at 44.8 µM (top of the series) unless noted
Outline: (§1)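 qHTS format: cells treated with library compounds in DMSO across 8 (NPC) or 11 (MIPE) concentrations. Readout after 72 hr at 37 degree celsius was CellTiter-Glo luminescence.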

MCC-13 = experiment: as above; settings: MCC and control cell lines, CellTiter-Glo viability, 72 h; series mostly up to 46 µM
Outline: as §1

MKL-1 = experiment: as above; settings: MCC and control cell lines, CellTiter-Glo viability, 72 h; series mostly up to 46 µM
Outline: as §1

MKL-2 = experiment: as above; settings: MCC and control cell lines, CellTiter-Glo viability, 72 h; series mostly up to 46 µM
Outline: as §1

PC15 = experiment: qHTS profiling for inhibitors of Plasmodium falciparum proliferation (AID 504749); settings: P. falciparum in erythrocytes, SYBR Green DNA, 72 h; series mostly up to 28.7 µM
Outline: (§2)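 Parasite proliferation within erythrocytes, 72 h exposure. Endpoint: SYBR Green I fluorescence after overnight lysis at room temperature. Controls: 0.29 uM artemisinin, DMSO.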

PC26 = experiment: as above; settings: P. falciparum in erythrocytes, SYBR Green DNA, 72 h; series mostly up to 28.7 µM
Outline: as §2

PC49 = experiment: as above; settings: P. falciparum in erythrocytes, SYBR Green DNA, 72 h; series mostly up to 28.7 µM
Outline: as §2

SC27B = experiment: as above; settings: P. falciparum in erythrocytes, SYBR Green DNA, 72 h; series mostly up to 28.7 µM
Outline: as §2

TAB109 = experiment: as above; settings: P. falciparum in erythrocytes, SYBR Green DNA, 72 h; series mostly up to 28.7 µM
Outline: as §2

TAB113 = experiment: as above; settings: P. falciparum in erythrocytes, SYBR Green DNA, 72 h; series mostly up to 28.7 µM
Outline: as §2

TAB165 = experiment: as above; settings: P. falciparum in erythrocytes, SYBR Green DNA, 72 h; series mostly up to 28.7 µM
Outline: as §2

W2 = experiment: as above; settings: P. falciparum in erythrocytes, SYBR Green DNA, 72 h; series mostly up to 28.7 µM
Outline: as §2

HACAT = experiment: qHTS assay to identify novel small-molecules to repurpose for Merkel cell carcinoma treatment (AID 1296009); settings: MCC and control cell lines, CellTiter-Glo viability, 72 h; at 44.8 µM (top of the series) unless noted
Outline: as §1

MCC-26 = experiment: as above; settings: MCC and control cell lines, CellTiter-Glo viability, 72 h; series mostly up to 46 µM
Outline: as §1

KB-3-1 = experiment: Cytotoxic Profiling of Annotated Libraries Using Quantitative High-Throughput Screening (AID 1296008); settings: Five cell lines viability, CellTiter-Glo ATP luminescence, 48-72 h; max response: active compounds read low; on max response: on the % scale 0 is the no-effect control and ±100 the full control effect
Outline: (§3)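 Compounds were pin-transferred onto cells and incubated 48 or 72 hr at 37 degree Celsius, 95% humidity. CellTiter-Glo was added, plates sat 10 min at room temperature, then ATP-coupled luminescence was imaged as the viability read-out.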

NIH3T3 [1] = experiment: as above; settings: Five cell lines viability, CellTiter-Glo ATP luminescence, 48-72 h; max response: active compounds read low
Outline: as §3

NIH3T3 [2] = experiment: qHTS assay to identify novel small-molecules to repurpose for Merkel cell carcinoma treatment (AID 1296009); settings: MCC and control cell lines, CellTiter-Glo viability, 72 h; at 44.8 µM (top of the series) unless noted
Outline: as §1
Further: nearly all actives have a fitted effect of over 60% in size.
Potency means the concentration at half of the fitted maximal effect.

CC1=C(C(=O)O)N2C(=O)[C@@H](NC(=O)[C@H](N)c3ccc(O)cc3)[C@H]2SC1
inactive: outcome (HEK293T) | Potency (MCC-13) | Potency (MKL-1) | Potency (MKL-2)

Nc1ccc(C(=O)O)cc1
inactive: Potency (PC15) | Potency (PC26) | Potency (PC49) | Potency (SC27B) | Potency (TAB109) | Potency (TAB113) | Potency (TAB165) | Potency (W2) | outcome (HACAT) | outcome (HEK293T) | Potency (MCC-13) | Potency (MCC-26) | Potency (MKL-1) | Potency (MKL-2)

CCCC(=O)Nc1ccc(OCC(O)CNC(C)C)c(C(C)=O)c1 (stereo unspecified)
inactive: outcome (HACAT) | Potency (MCC-13) | Potency (MCC-26) | Potency (MKL-1) | Potency (MKL-2)

CC(C)(C)CC(C)(C)c1ccc(O)c(Cc2ccc(Cl)cc2Cl)c1
inactive: max response (KB-3-1) -6.63%
active: Potency (PC15) 2.24 µM | Potency (PC26) 1.51 µM | Potency (PC49) 1.78 µM | Potency (SC27B) 1.26 µM | Potency (TAB109) 2 µM | Potency (TAB113) 1.12 µM | Potency (TAB165) 0.794 µM | Potency (W2) 0.426 µM

CC(=O)OCC(=O)NCCCOc1cccc(CN2CCCCC2)c1
inactive: Potency (PC15) | Potency (PC26) | Potency (PC49) | Potency (SC27B) | Potency (TAB109) | Potency (TAB113) | Potency (TAB165) | Potency (W2) | outcome (HEK293T) | Potency (MCC-13) | Potency (MCC-26) | Potency (MKL-1) | Potency (MKL-2)

C[C@]12C=CC(=O)C=C1CC[C@@H]1[C@@H]2[C@@H](O)C[C@@]2(C)[C@H]1CC[C@]2(O)C(=O)CO
inactive: outcome (NIH3T3 [1])

Nc1nc2ncc(CNc3ccc(C(=O)N[C@@H](CCC(=O)O)C(=O)O)cc3)nc2c(=O)[nH]1
inactive: outcome (HEK293T) | Potency (MCC-13) | Potency (MKL-1) | Potency (MKL-2)

C[C@@H]1C(=O)NC2=Nc3cccc(Cl)c3CN21
inactive: Potency (PC15) | Potency (PC26) | Potency (PC49) | Potency (SC27B) | Potency (TAB109) | Potency (TAB165) | Potency (W2) | max response (KB-3-1) -2.45%

N[C@@H](CCC(=O)N[C@@H](CS)C(=O)NCC(=O)O)C(=O)O
inactive: outcome (HACAT) inactive [at 17.4 µM] | Potency (MCC-13) | Potency (MCC-26) | Potency (MKL-1) | Potency (MKL-2) | outcome (NIH3T3 [2]) inactive [at 17.4 µM]

CCCCC1=NC2(CCCC2)C(=O)N1Cc1ccc(-c2ccccc2-c2nn[nH]n2)cc1
inactive: Potency (PC15) | Potency (PC49) | Potency (TAB109) | Potency (TAB113) | outcome (HACAT) | outcome (HEK293T) | Potency (MCC-13) | Potency (MCC-26) | Potency (MKL-1) | Potency (MKL-2)

O=C1CCC(c2ccc(-n3ccnc3)cc2)=NN1
inactive: Potency (PC15) | Potency (PC26) | Potency (PC49) | Potency (SC27B) | Potency (TAB109) | Potency (TAB113) | Potency (TAB165) | Potency (W2) | max response (KB-3-1) 11.9%

CCCSS/C(CCO)=C(\C)N(C=O)Cc1cnc(C)nc1N
inactive: max response (KB-3-1) 33.8%
active: Potency (MKL-1) 21.1 µM | Potency (MKL-2) 6.68 µM

Nc1cc(Cl)c(NC2=NCCN2)c(Cl)c1
inactive: Potency (PC15) | Potency (PC26) | Potency (PC49) | Potency (SC27B) | Potency (TAB109) | Potency (TAB113) | Potency (TAB165) | Potency (W2) | max response (KB-3-1) -1.36%

NCCC(O)(P(=O)(O)O)P(=O)(O)O
inactive: Potency (PC15) | Potency (PC26) | Potency (PC49) | Potency (SC27B) | Potency (TAB109) | Potency (TAB113) | Potency (TAB165) | Potency (W2) | outcome (HACAT) | Potency (MCC-13) | Potency (MCC-26) | Potency (MKL-1) | Potency (MKL-2)

CC[C@@H](CO)NCCN[C@@H](CC)CO
inactive: outcome (HEK293T) | Potency (MCC-13) | Potency (MKL-1) | Potency (MKL-2) | outcome (NIH3T3 [2])

Cc1ccnc(NS(=O)(=O)c2ccc(N)cc2)n1
inactive: Potency (PC15) | Potency (PC26) | Potency (PC49) | Potency (SC27B) | Potency (TAB109) | Potency (TAB113) | Potency (TAB165) | Potency (W2) | outcome (HACAT) | outcome (HEK293T) | Potency (MCC-13) | Potency (MCC-26) | Potency (MKL-1) | Potency (MKL-2)

OC[C@@H](O)[C@@H](O[C@@H]1O[C@H](CO)[C@H](O)[C@H](O)[C@H]1O)[C@H](O)[C@@H](O)CO
inactive: Potency (MCC-13) | Potency (MCC-26) | Potency (MKL-1) | Potency (MKL-2)

Nc1ccc(C(=O)Nc2ccccc2N)cc1
active: Potency (MKL-1) 18.8 µM | Potency (MKL-2) 5.96 µM
inactive: Potency (PC15) | Potency (PC26) | Potency (PC49) | Potency (SC27B) | Potency (TAB109) | Potency (TAB113) | Potency (TAB165) | max response (KB-3-1) -27.7%

CC1=C(C(=O)OC(C)C)C(c2cccc([N+](=O)[O-])c2)C(C(=O)OC2CN(C(c3ccccc3)c3ccccc3)C2)=C(N)N1 (stereo unspecified)
active: Potency (PC15) 4.47 µM | Potency (PC26) 7.57 µM | Potency (SC27B) 10 µM | Potency (TAB109) 6.31 µM | Potency (TAB113) 7.08 µM | Potency (TAB165) 5.01 µM | Potency (W2) 5.36 µM | Potency (KB-3-1) 18.4 µM | Potency (MKL-1) 21.1 µM | Potency (MKL-2) 16.8 µM

CCOC(=O)/C=C(C)/C=C/C=C(C)/C=C/c1c(C)cc(OC)c(C)c1C
active: Potency (TAB113) 3.55 µM
inactive: Potency (PC15) | Potency (PC49) | outcome (HACAT) | Potency (MCC-13) | Potency (MCC-26)

COc1ccc(OC)c(C(O)CNC(=O)CN)c1 (stereo unspecified)
inactive: outcome (HACAT) | Potency (MCC-13) | Potency (MKL-1) | Potency (MKL-2)

CNCCC=C1c2ccccc2CCc2ccccc21
inactive: max response (KB-3-1) -9.12%
active: Potency (W2) 1.51 µM

NCCc1ccn[nH]1
inactive: Potency (PC15) | Potency (PC26) | Potency (PC49) | Potency (SC27B) | Potency (TAB109) | Potency (TAB113) | Potency (TAB165) | Potency (W2) | outcome (HACAT) | Potency (MCC-13) | Potency (MCC-26) | Potency (MKL-1) | Potency (MKL-2)
